Laboratory results: the supplement of paper PMC6411743
± gives the standard deviation of the averaged measurements. The full data set covers some 6,200 targets. This sample favours those with the largest changes.

Compound: Nc1ncnc2c1ncn2[C@@H]1O[C@H](COP(=O)(O)OP(=O)(O)NP(=O)(O)O)[C@@H](O)[C@H]1O [adenylyl imidodiphosphate]
Experiment: NP40-soluble protein abundance relative to vehicle (solubility fold change) (ratio); higher = more soluble protein in presence of AMP-PNP
In short: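 Crude Jurkat lysate, prepared by Dounce homogenisation, was exposed to eight concentrations from 0.1 to 10 mM for 10 min at room temperature and then 3 min at 37 °C. Solubilisation used 0.8% NP40 with benzonase for 60 min at 4 °C, followed by ultracentrifugation and TMT labelling of the supernatant for LC-MS/MS. After vsn normalisation of intensities, each value is the fold change against the detergent-processed vehicle within each replicate, across three independent experiments.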

Sequence of UniProt Q9BV79 (Q9BV79 whole entry): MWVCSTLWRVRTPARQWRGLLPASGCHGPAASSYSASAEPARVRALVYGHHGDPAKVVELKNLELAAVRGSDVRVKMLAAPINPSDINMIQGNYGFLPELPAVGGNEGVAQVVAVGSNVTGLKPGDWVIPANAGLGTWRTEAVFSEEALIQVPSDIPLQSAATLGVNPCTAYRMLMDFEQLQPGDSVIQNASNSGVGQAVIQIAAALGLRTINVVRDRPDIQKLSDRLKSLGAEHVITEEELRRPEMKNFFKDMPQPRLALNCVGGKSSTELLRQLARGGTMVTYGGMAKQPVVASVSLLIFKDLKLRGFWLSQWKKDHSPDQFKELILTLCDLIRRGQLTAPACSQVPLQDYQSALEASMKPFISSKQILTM
Sequence of UniProt Q9ULV4 (Q9ULV4 whole entry): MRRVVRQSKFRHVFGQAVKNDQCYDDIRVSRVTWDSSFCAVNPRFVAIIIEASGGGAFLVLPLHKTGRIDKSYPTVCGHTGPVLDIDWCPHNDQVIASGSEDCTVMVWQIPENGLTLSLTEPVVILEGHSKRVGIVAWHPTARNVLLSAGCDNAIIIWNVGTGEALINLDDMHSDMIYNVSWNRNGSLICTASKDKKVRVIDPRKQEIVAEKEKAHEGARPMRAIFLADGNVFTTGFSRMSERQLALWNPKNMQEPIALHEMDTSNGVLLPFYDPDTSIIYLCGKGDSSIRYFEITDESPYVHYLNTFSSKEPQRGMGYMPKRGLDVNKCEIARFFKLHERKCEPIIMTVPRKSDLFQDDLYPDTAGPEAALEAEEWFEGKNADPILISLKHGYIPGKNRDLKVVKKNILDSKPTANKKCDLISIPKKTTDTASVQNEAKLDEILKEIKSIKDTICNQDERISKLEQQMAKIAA
Sequence of UniProt Q9Y639 (Q9Y639 whole entry): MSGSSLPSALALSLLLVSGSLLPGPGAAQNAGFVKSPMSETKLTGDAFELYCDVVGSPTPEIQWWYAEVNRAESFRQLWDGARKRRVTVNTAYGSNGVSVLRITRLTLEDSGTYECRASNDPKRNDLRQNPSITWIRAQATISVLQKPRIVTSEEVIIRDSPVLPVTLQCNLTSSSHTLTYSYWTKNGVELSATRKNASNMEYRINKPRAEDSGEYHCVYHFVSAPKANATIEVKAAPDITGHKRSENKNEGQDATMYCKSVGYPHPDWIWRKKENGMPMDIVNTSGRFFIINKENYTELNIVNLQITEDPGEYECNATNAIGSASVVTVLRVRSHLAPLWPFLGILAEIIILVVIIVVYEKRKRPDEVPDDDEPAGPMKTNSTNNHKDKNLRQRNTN
Sequence of UniProt Q9NXR1 (Q9NXR1 whole entry, one chain of several): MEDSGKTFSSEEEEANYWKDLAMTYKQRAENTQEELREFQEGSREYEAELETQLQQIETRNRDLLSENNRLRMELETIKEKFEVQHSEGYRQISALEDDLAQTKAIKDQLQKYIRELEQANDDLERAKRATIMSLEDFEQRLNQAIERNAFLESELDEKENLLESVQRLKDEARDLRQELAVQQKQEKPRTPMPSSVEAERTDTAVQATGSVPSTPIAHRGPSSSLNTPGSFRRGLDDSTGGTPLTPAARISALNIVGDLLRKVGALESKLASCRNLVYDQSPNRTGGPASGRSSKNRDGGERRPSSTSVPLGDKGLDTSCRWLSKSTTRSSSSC
Sequence of UniProt Q9NUY8 (Q9NUY8 whole entry): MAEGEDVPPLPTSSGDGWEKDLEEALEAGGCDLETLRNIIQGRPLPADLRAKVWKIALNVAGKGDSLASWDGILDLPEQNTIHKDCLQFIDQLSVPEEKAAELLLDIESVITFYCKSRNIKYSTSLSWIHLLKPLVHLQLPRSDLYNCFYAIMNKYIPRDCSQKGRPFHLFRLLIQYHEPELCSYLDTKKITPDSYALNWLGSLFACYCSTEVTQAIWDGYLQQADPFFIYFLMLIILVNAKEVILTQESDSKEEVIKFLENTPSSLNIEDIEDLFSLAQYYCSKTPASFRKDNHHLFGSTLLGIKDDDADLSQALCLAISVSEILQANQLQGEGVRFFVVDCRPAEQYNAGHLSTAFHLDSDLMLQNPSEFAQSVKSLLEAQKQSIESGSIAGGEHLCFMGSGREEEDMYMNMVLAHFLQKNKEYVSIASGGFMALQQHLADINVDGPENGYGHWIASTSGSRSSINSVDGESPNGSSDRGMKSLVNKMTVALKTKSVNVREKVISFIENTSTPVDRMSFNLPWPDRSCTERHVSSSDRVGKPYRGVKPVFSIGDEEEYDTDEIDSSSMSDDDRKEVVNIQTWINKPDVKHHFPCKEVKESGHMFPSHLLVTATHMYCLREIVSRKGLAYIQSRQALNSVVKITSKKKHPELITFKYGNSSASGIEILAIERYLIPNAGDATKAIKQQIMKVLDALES
Sequence of UniProt Q9Y5B6 (Q9Y5B6 whole entry): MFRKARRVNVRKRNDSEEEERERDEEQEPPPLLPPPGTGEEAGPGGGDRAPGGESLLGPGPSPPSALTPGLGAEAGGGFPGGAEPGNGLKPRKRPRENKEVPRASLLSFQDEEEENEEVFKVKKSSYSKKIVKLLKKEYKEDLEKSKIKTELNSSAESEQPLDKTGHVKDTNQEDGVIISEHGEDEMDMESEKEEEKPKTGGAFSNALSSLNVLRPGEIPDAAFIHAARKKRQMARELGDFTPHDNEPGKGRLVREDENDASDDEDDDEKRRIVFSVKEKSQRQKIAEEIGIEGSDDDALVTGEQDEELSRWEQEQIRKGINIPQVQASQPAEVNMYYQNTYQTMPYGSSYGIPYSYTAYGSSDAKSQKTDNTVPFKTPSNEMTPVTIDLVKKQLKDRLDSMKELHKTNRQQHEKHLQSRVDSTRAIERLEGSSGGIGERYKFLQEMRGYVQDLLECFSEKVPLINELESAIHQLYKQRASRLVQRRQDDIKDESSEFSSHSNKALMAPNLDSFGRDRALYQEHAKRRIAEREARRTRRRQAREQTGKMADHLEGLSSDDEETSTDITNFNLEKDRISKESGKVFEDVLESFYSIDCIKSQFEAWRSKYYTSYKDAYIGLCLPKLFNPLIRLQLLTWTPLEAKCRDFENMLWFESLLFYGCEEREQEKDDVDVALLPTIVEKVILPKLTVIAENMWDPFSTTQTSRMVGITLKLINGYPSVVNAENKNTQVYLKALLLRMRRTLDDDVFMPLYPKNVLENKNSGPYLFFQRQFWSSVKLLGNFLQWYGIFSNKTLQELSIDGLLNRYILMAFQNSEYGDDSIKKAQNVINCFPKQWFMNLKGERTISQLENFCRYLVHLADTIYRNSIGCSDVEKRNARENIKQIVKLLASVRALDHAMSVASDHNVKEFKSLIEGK
Sequence of UniProt Q9Y303 (Q9Y303 whole entry): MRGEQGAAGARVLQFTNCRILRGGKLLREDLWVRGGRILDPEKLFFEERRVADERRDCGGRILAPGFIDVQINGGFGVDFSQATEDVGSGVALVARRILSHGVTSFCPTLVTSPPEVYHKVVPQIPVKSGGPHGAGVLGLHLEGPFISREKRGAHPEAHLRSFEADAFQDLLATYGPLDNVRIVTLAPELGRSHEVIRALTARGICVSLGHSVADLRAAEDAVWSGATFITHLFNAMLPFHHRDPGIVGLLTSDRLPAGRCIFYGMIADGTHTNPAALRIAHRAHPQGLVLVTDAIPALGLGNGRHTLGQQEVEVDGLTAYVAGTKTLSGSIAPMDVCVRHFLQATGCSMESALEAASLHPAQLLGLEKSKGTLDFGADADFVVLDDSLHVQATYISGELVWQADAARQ
Sequence of UniProt Q9UK76 (Q9UK76 whole entry): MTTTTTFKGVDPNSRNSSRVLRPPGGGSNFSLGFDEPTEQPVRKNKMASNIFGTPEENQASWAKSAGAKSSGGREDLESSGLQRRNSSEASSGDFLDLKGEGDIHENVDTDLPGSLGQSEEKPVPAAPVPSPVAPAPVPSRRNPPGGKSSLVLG
Sequence of UniProt Q9UG63 (Q9UG63 whole entry): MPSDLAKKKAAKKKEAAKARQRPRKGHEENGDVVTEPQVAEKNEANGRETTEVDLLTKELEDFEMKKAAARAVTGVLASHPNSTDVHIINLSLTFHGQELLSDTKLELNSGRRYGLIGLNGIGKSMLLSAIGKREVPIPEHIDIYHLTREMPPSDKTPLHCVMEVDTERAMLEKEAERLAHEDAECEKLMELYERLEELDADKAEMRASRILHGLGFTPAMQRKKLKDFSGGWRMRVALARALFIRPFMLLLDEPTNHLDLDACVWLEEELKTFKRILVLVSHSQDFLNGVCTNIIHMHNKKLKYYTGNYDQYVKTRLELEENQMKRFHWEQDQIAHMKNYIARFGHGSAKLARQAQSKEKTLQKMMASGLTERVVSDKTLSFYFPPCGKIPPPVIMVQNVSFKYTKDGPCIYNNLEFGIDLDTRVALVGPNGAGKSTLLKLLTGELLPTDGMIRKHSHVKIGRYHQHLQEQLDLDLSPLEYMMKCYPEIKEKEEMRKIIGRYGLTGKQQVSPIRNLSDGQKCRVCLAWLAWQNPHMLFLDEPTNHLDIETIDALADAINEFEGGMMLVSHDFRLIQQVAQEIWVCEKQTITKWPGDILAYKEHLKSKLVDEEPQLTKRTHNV
Sequence of UniProt Q9NZ63 (Q9NZ63 whole entry): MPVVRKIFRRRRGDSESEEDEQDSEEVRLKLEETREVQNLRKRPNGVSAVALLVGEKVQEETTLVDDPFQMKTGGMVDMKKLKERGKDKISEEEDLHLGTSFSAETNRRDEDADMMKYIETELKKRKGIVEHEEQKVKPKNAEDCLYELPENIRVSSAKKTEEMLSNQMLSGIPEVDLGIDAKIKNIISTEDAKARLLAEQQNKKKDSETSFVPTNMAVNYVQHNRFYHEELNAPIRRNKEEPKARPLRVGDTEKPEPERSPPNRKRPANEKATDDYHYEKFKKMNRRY
Sequence of UniProt Q9NRP0 (Q9NRP0 whole entry): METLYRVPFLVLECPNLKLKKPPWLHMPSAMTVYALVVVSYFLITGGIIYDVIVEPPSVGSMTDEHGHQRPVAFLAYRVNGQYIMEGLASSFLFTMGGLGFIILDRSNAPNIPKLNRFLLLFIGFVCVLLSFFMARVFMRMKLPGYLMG
Sequence of UniProt Q9NZ45 (Q9NZ45 whole entry): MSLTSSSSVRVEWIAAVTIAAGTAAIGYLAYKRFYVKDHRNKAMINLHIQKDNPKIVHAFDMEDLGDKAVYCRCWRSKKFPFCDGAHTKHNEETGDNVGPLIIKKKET

Target	NP40-soluble protein abundance (concentration: 1mM)	NP40-soluble protein abundance (concentration: 2mM)	NP40-soluble protein abundance (concentration: 4mM)	NP40-soluble protein abundance (concentration: 6mM)	NP40-soluble protein abundance (concentration: 8mM)	NP40-soluble protein abundance (concentration: 10mM)
UniProt Q9UG63|Q9UG63-2	1.04 ± 0.06	1.15 ± 0.065	1.41 ± 0.054	1.82 ± 0.11	2.25 ± 0.15	2.54 ± 0.26
CPSF2 (UniProt Q9P2I0)	1.01 ± 0.016	1 ± 0.053	1.03 ± 0.027	1.03 ± 0.061	1.05 ± 0.035	1.07 ± 0.055
UniProt Q9UK76	1.08 ± 0.088	1.1 ± 0.08	1.03 ± 0.067	0.982 ± 0.092	0.893 ± 0.037	0.973 ± 0.1
UniProt Q9Y5B6|Q9Y5B6-2	1.03 ± 0.048	1.05 ± 0.017	1.07 ± 0.057	1.06 ± 0.051	1.07 ± 0.049	1.14 ± 0.053
AMDHD2 (UniProt Q9Y303)	0.968 ± 0.016	0.923 ± 0.048	0.949 ± 0.024	0.954 ± 0.024	0.948 ± 0.02	0.922 ± 0.033
UniProt Q9Y639|Q9Y639-1	1.01 ± 0.056	1.05 ± 0.055	1.01 ± 0.056	0.986 ± 0.028	0.984 ± 0.055	0.961 ± 0.025
UniProt Q9ULV4|Q9ULV4-2|Q9ULV4-3	1.07 ± 0.04	1.11 ± 0.056	1.12 ± 0.026	1.26 ± 0.015	1.33 ± 0.018	1.39 ± 0.037
UBAC1 (UniProt Q9BSL1)	0.965 ± 0.0098	1.01 ± 0.011	0.998 ± 0.028	0.955 ± 0.015	0.932 ± 0.036	0.933 ± 0.034
OSTC (UniProt Q9NRP0)	1.02 ± 0.038	1.02 ± 0.025	1.03 ± 0.049	1.03 ± 0.022	1.039 ± 0.0094	1.04 ± 0.015
UniProt Q9NUY8|Q9NUY8-2	0.961 ± 0.0094	0.999 ± 0.026	0.986 ± 0.014	1 ± 0.035	0.991 ± 0.027	1.01 ± 0.031
MECR (UniProt Q9BV79)	1.04 ± 0.021	1.21 ± 0.051	1.07 ± 0.011	1.04 ± 0.024	1.048 ± 0.0045	1.05 ± 0.03
UniProt Q96P48|Q96P48-3	0.968 ± 0.022	0.896 ± 0.14	0.983 ± 0.07	0.903 ± 0.059	0.955 ± 0.066	0.882 ± 0.062
NSMCE4A (UniProt Q9NXX6)	0.993 ± 0.068	0.945 ± 0.067	0.967 ± 0.056	0.933 ± 0.017	0.96 ± 0.026	0.941 ± 0.09
MOV10 (UniProt Q9HCE1)	0.952 ± 0.027	0.867 ± 0.15	0.932 ± 0.09	0.938 ± 0.032	0.944 ± 0.08	0.889 ± 0.12
C9orf78 (UniProt Q9NZ63)	0.999 ± 0.047	1.03 ± 0.038	0.982 ± 0.055	0.971 ± 0.036	0.966 ± 0.034	0.939 ± 0.078
CISD1 (UniProt Q9NZ45)	1 ± 0.047	1.04 ± 0.046	1 ± 0.04	0.992 ± 0.039	1.02 ± 0.0018	0.968 ± 0.051
UniProt Q9NXR1|Q9NXR1-2|X5DR54	0.994 ± 0.029	1.07 ± 0.041	1.01 ± 0.025	0.978 ± 0.019	0.985 ± 0.026	0.9852 ± 0.0096
UniProt Q9UIG0|Q9UIG0-2	1.04 ± 0.048	1.08 ± 0.055	1.11 ± 0.046	1.23 ± 0.074	1.3 ± 0.11	1.45 ± 0.16
